PubChem BioAssay (NCI)
Compounds without any hit were thinned out: in the full panel of roughly 83,000, 20% have a hit.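 Interpretation: 100, growth as untreated; towards 0, rising growth inhibition; 0, no net growth; 0 to -100, cell death. Compounds scoring below 10 were considered active.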 Activity calls are given as the source filed them.

Each compound was assayed on MDA-MB-468 breast (assay: NCI-60 one-dose screen, 48 h (100 = growth as untreated, 0 = no growth, -100 = all killed)). Settings: 10 µM unless noted.

SMILES | growth
Cc1ccc(NC(=O)Cn2cc(CN3CCN(c4ccnc5cc(Cl)ccc45)CC3)nn2)cc1 | 88.1% (inactive)
CNCCCOc1c(Br)cc(CCNC(=O)/C(Cc2cc(Br)c(OC)c(Br)c2)=N/O)cc1Br | 3.11% (active)
O=C(Nc1ccc(-n2ccc3c(NC(=O)c4ccccc4)ncnc32)cc1)c1cccc(C(F)(F)F)c1 | 58.6% (inactive)
O=C1C(Cl)=C(Oc2ccccc2)C(=O)c2ccccc21 | 13% (inactive)
COC(=O)c1cc2c(n1Cc1ccccc1)-c1oncc1CCC2 | 63.5% (inactive)
Cc1cc(=O)oc2c1ccc1oc(C(=O)c3ccccc3)c(C)c12 | 76.1% (inactive)
O=C(NCCNC(=O)c1ccc(F)cc1)Nc1ccc(-n2cc(-c3ccncc3)c(-c3ccc(Cl)c(O)c3)n2)cc1 | -35.9% (active)
COc1ccc(-c2cn(-c3ccccc3)c(-c3ccccc3)n2)cc1OC | 9.76% (active)
COc1ccc(Nc2ncccc2/C=C/C(=O)c2cc(OC)c(OC)c(OC)c2)cc1 | -62.1% (active)
CCCCSC1=C(Cl)CN(c2ccc(Cl)cc2)C1=O | 77.9% (inactive)
C#CCOc1ccc2ncnc(NCc3cccc(NC(=O)CCl)c3)c2c1 | 4.87% [8.25 µM] (active)
COc1cc(C(=O)Nc2ccc(-c3nc4ccccc4[nH]3)cc2)cc(OC)c1OC | 6.62% (active)
CCC(C)(C)C(=O)O[C@H]1C[C@@H](C)C=C2C=C[C@H](C)[C@H](CC[C@@H]3C[C@@H](O)CC(=O)O3)[C@H]21 | 52.6% (inactive)
COc1ccc(/C=N\Nc2nc(SCC(C)C)nc(-c3ccc(OC)cc3)c2C#N)cc1 | 71.8% (inactive)
